Broadly, the inhibition is the relative decrease from the control value, in per cent.

Among all 360,000 compounds or so, about 2,200 (0.61%) were called active.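 The calls were made as follows: active = inhibition above a per-plate cutoff, the plate's mean sample inhibition plus 3 SD (cut at about 24% in these data); inactive = the rest.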 Many of the other results were omitted from the sample, so actives are more common in it than they were.

A short description of the test: nonselective inhibitors of ATP calcium response in CHO-K1, primary screen, counter-screen for M1 antagonist project, cell-based, Fluo-8 calcium fluorescence, full deck, 1536-well (AID 602250).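 Also: 0% = DMSO plus EC80 ATP and 100% = DMSO alone without ATP.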 The settings on record: CHO-K1 parental, ATP-induced calcium, Fluo-8 fluorescence; at 3 µM; hits give high values.
In the case of `COc1ccc(-c2cc(C(=O)N(C)Cc3ccc(OC)c(OC)c3OC)c3ccccc3n2)cc1OC`, the inhibition is 26.8% (active).
The value for `O=C(NCC(c1cccs1)N1CCOCC1)c1cc(Cl)ccc1[N+](=O)[O-]` (centres undefined) was 10.5% (inactive); that for `CC(=O)c1c(C)[nH]c(C(=O)COC(=O)CCOc2ccc(C)cc2)c1C` was 4.03% (inactive); that for `CSc1nsc(SCC(=O)Nc2cc(C(=O)O)ccc2C)n1` was -5.18% (inactive).
As for `O=C(c1ccc(S(=O)(=O)N2CCCC2)cc1)N1CCN(c2ccccc2F)CC1`, the inhibition was -8.35% (inactive).
Consider `CCOc1ccc(C(=O)NCC(=O)N2CCN(c3ccc(C(F)(F)F)cn3)CC2)cc1`, for which the inhibition was 31.8% (active).
Consider `CCCCOc1ccc(N(CC(=O)NC(C)C)C(=O)CCC(=O)Nc2ccccn2)cc1`, for which the inhibition was 23.1% (inactive).
`COc1ccc(C(C[N+](=O)[O-])n2nc(C)cc2C)cc1` (centres undefined): the inhibition was -0.39% (inactive).
As to `O=S(=O)(c1cccc(S(=O)(=O)N2CCC(n3nnc4ccccc43)CC2)c1)N1CCCCC1`, the inhibition is 25.7% (active).
Consider `C/C(=N/OC(=O)c1cccc(C(F)(F)F)c1)c1cnccn1`, for which the inhibition is -1.12% (inactive).
In the case of `CN(Cc1ccccc1F)C(=O)C(Cc1ccccc1)NC(=O)c1ccccc1` (centres undefined) it was 31.8% (active); in that of `CCOC(=O)c1cc2occc2n1CC(=O)NC1CCC(C)CC1` (centres undefined), -7.77% (inactive); in that of `N#Cc1c(N)sc2c1CCN(C(=O)OCc1ccccc1)C2`, -19.6% (inactive).
In the case of `COCc1[nH][nH]c(=O)c1C=Nc1ccc(F)cc1F`, the inhibition was 3.8% (inactive).
On to `CCN(CC)CCN1C(=O)C2C(C(=O)Nc3ccc(Br)cc3)C3C=CC2(O3)C1C(=O)NC1CCCCC1` (centres undefined), for which the inhibition was -12.1% (inactive).
For the compound `CCCc1nc2ccccc2c(C(=O)OCc2nnc(-c3cc(OC)c(OC)c(OC)c3)o2)c1CC`, the inhibition was 1.5% (inactive).
In the case of `CCN(C(=O)COC(=O)c1c(NC(C)=O)sc(C)c1C)C1CCS(=O)(=O)C1` (centres undefined), the inhibition was -7.84% (inactive).
As to `CCC(C)(C(=O)Nc1ccccc1C)N(C(=O)CNC(C)=O)c1ccc(C)cc1` (centres undefined), the inhibition was -1.48% (inactive).
As to `CC1(C)C2CCC13CS(=O)(=O)NC3C2` (centres undefined), the inhibition is -9.03% (inactive).
As to `Cc1cccn2c(=O)c(/C=C(\C#N)S(=O)(=O)c3ccc(Cl)cc3)c(N3CCC(C(N)=O)CC3)nc12`, the inhibition is -14.1% (inactive).
In the case of `O=Cc1c(NCCc2cccc(F)c2)c2ccccc2[nH]c1=O` it was -10.6% (inactive); in that of `CCCNC(=O)c1cc2c(c(-c3cccc(-c4ccc(C#N)cc4)c3)n1)[C@@H](CCO)N(C(=O)CC)C2`, 25.5% (active); in that of `CCCS(=O)(=O)NC(=O)C1(C)CCCN(C(=O)c2cccs2)C1` (centres undefined), -9.34% (inactive).
Take `COc1cc(-c2nnc(NC(=O)CS(=O)(=O)c3ccc(Cl)cc3)o2)cc(OC)c1OC`: the inhibition was 12.6% (inactive).
Consider `NS(=O)(=O)c1ccc(NC(=O)COC(=O)C2(c3ccc(F)cc3)CCCC2)cc1`, for which the inhibition is 31.1% (active).
Regarding `CN1OC[C@@H]2CN(C(=O)c3cccc4ccccc34)[C@H](c3ccc(N4CCCCC4)cc3)C[C@@H]21`, the inhibition was 16.5% (inactive).
On to `CCCCSc1[nH]c(=O)c(C(=O)OCC)cc1C#N`, for which the inhibition was 5.2% (inactive).
`Cc1nn(Cc2ccccc2)c(C)c1C(=O)N1CCN(CC(=O)Nc2ccccc2Cl)CC1`: the inhibition is 23.9% (active).
In the case of `COC(=O)c1ccc(-c2c(-c3ccccc3)ncc3cc(OC)c(OC)cc23)cc1` it was 8.1% (inactive).

Source of the values: PubChem BioAssay AID602250 (The Scripps Research Institute Molecular Screening Center, 2012).
